The values below come from PubChem BioAssay (Tox21).

Records with an inconclusive call do not appear. Calls of active or inactive are those of the source. Calls follow the shape of the dose curve; as a rule, active = well fitted cell-killing curve with a large enough effect in the repeat runs; inconclusive = weak or mixed curves, or effect the other way; inactive = flat fitted curve, though single readings scatter.
% is scaled to controls: 0 for no effect and ±100 for the full control effect; potency is read from the fitted curve at half-maximal effect.

A short description of this experiment: qHTS assay to identify small molecule agonists of the estrogen receptor beta (ER-beta) signaling pathway - cell viability counter screen (AID 1259380). Also: nearly all actives have a fitted effect of over 30% in size. To be noted: ER-beta-bla HEK293T viability, CellTiter-Glo luminescence, 16 h; series mostly up to 92.4 µM; activity change, negative = cytotoxicity: at the top concentration. From the text: National Center for Advancing Translational Sciences [NCATS]
NIH Chemical Genomics Center [NCGC]
U.S. Environmental Protection Agency [EPA]
National Institutes of Environmental Health Sciences [NIEHS]
National Toxicology Program [NTP]
U.S. Food and Drug Administration [FDA]
Estrogen receptor (ER), a nuclear hormone receptor, plays an important role in development, metabolic homeostasis and reproduction. Two subtypes of ER, ER-alpha and ER-beta, have similar expression patterns with some uniqueness in both types. Endocrine disrupting chemicals (EDCs) and their interactions with steroid hormone receptors like ER causes disruption of normal endocrine function. To identify the compounds that activate ER signaling, an ER beta-UAS-bla GripTite cell line (Life Technologies, Madison, WI, USA) containing a beta-lactamase reporter gene under the control of an UAS response element was used to screen Tox21 10K compound library. The cytotoxicity of the Tox21 compound library against the ER-beta-bla cell line was tested in parallel by measuring the cell viability using CellTiter-Glo assay in the same wells.
Tox21 Assay Protocol Summary:
ER-beta-UAS-bla HEK293T cells were dispensed at 2,000 cells/5 uL of assay medium containing 2% charcoal stripped FBS per well into black wall/clear-bottom 1536-well plates using a Multidrop Combi (ThermoFisher Scientific, Waltham, MA) dispenser. After the assay plates were incubated at a 37C and 5% CO2 for 6 hr, 23 nL of compounds dissolved in DMSO, positive controls or DMSO only was transferred to the assay plate by a Pintool station (Kalypsys, San Diego, CA). The plates were incubated at 37C and 5% CO2 for 16 hr. Then 1 uL of LiveBLAzerTM B/G FRET substrate was added using a BioRAPTR FRD (Flying Reagent Dispenser, Aurora Discovery, San Diego, CA) and then the plates were incubated at room temperature for 2 hours, and fluorescence intensity was measured by an Envision plate reader (PerkinElmer, Shelton, CT). For cell viability readout that measures cytotoxicity, 4 uL/well of CellTiter-Glo reagent was added into the assay plates using a FRD. After 30 min incubation at room temperature, the luminescence intensity in the plates was measured using a ViewLux (PerkinElmer) plate reader.
For orientation: Quantitative high-throughput screening tests each substance at several concentrations.
Take `CCOCCOCCOCC`: the “activity change, negative = cytotoxicity” value is 1.27% (inactive).

As for `Cc1ccsc1/C=C/C1=NCCCN1C`, the “activity change, negative = cytotoxicity” value was -8.63% [at 42.5 µM] (inactive).

For `CC(C)=CCOC(=O)c1ccccc1`, the “activity change, negative = cytotoxicity” value is 4.4% (inactive).

For `CC1(C)S[C@@H]2[C@H](N=CN3CCCCCC3)C(=O)N2[C@H]1C(=O)O`, the “activity change, negative = cytotoxicity” value is 10.5% [at 42.5 µM] (inactive).

Regarding `On1nnc2ccccc21`, the Potency was 1.54 µM (active).

`CCCCCOC(=O)CCC`: the “activity change, negative = cytotoxicity” value was 3.93% (inactive).

For `O=C(CCNNC(=O)c1ccncc1)NCc1ccccc1`, the “activity change, negative = cytotoxicity” value was 0.344% [at 42.5 µM] (inactive).

As to `Cc1cccc(OCC(O)CNC(C)(C)C)c1C` (stereo not given), the Potency is 13.3 µM (active).

Consider `CC(C)OC(=O)CCCCC(=O)OC(C)C`, for which the “activity change, negative = cytotoxicity” value is -0.221% (inactive).

Consider `Cc1cc(C(C)(C)C)c(O)c(C)c1CC1=NCCN1`, for which the “activity change, negative = cytotoxicity” value was 0.431% [at 42.5 µM] (inactive).

Turning to `COc1cc(C(=S)N2CCOCC2)cc(OC)c1OC`, the “activity change, negative = cytotoxicity” value is -0.233% [at 42.5 µM] (inactive).

For `Nc1ccc2cc(S(=O)(=O)O)cc(O)c2c1`, the “activity change, negative = cytotoxicity” value was 6.63% (inactive).

`O=C1O[C@@H]2[C@@H](O)[C@H](O)O[C@@H]2[C@H]1O`: the “activity change, negative = cytotoxicity” value was -3.98% (inactive).

In the case of `CC(C)C(=O)OCc1cccc(OC(=O)[C@@H]2N3C(=O)[C@@H](NC(=O)Cc4ccccc4)[C@H]3SC2(C)C)c1`, the “activity change, negative = cytotoxicity” value was -0.96% [at 42.5 µM] (inactive).

`Cc1ccc2ccc(Cl)cc2n1`: the “activity change, negative = cytotoxicity” value is 11.5% [at 42.5 µM] (inactive).

With `Cc1[nH]cnc1-c1ccc(Cl)cc1`, the “activity change, negative = cytotoxicity” value was 2.25% [at 42.5 µM] (inactive).

On to `NCCS`, for which the “activity change, negative = cytotoxicity” value is 2.39% [at 42.5 µM] (inactive).

For the molecule `CC(C(=O)O)c1ccc2c(c1)CC(=O)c1ccccc1S2` (stereo not given), the “activity change, negative = cytotoxicity” value was -8.63% [at 42.5 µM] (inactive).

Turning to `CCCCCCCCOS(=O)(=O)O`, the “activity change, negative = cytotoxicity” value is 4.47% (inactive).

`CN(C)CCOCCO`: the “activity change, negative = cytotoxicity” value was 1% (inactive).

In the case of `COC(=O)C1CC(=O)C(C(=O)OC)CC1=O` (stereo not given), the activity change, negative = cytotoxicity was -5.74% [at 8.39 µM] (inactive).

For the molecule `CCCOC(OCCC)OCCC`, the “activity change, negative = cytotoxicity” value was 8.92% (inactive).

Regarding `Oc1ccccc1-c1nnco1`, the “activity change, negative = cytotoxicity” value is 6.37% [at 42.5 µM] (inactive).

With `O=C(O)c1cc(Br)c(O)c(Br)c1`, the “activity change, negative = cytotoxicity” value was 8.04% (inactive).

As to `O=C1c2ccccc2C(=O)C1c1ccccc1`, the “activity change, negative = cytotoxicity” value is 2.46% [at 42.5 µM] (inactive).

Turning to `CCCCNc1ccc(C(=O)OCCN(C)C)cc1`, the “activity change, negative = cytotoxicity” value was -0.982% [at 42.5 µM] (inactive).

In the case of `CCCCCCCCCC(C)=O`, the “activity change, negative = cytotoxicity” value was 0.758% (inactive).

Regarding `C[Si](C)=O`, the activity change, negative = cytotoxicity is 5.93% [at 8.39 µM] (inactive).

For the molecule `CC(=O)NCCCCCC(=O)O`, the “activity change, negative = cytotoxicity” value was 9.38% [at 42.5 µM] (inactive).

As to `C=C(C)C(=O)OCCOP(=O)(O)OCCOC(=O)C(=C)C`, the “activity change, negative = cytotoxicity” value was 1.36% (inactive).

Regarding `C=C(C)C(=O)OCCN(CC)CC`, the “activity change, negative = cytotoxicity” value was 0.402% (inactive).

As for `CC(C)CC(C)CC(C)CC(C)COC(=O)c1ccccc1C(=O)OCC(C)CC(C)CC(C)CC(C)C` (stereo not given), the “activity change, negative = cytotoxicity” value was 5.1% (inactive).

For the molecule `Brc1ccc(-c2ccccc2)cc1`, the “activity change, negative = cytotoxicity” value is 0.304% (inactive).

For the molecule `COCCOCCOCCOCCO`, the “activity change, negative = cytotoxicity” value was 3.84% (inactive).

For the molecule `Cc1cc(Cl)c(C)cc1Cl`, the “activity change, negative = cytotoxicity” value was 0.372% (inactive).

For the molecule `FC(F)(F)c1ccccc1-n1ccnc1`, the “activity change, negative = cytotoxicity” value was 3.05% [at 42.5 µM] (inactive).

Take `NNc1nnc(NN)c2ccccc12`: the “activity change, negative = cytotoxicity” value is 0.268% [at 42.5 µM] (inactive).

Take `Cc1ccc2c(c1)OCC(=O)CO2`: the “activity change, negative = cytotoxicity” value was 2.93% (inactive).

For the molecule `O=C(O)CCSSCCC(=O)O`, the “activity change, negative = cytotoxicity” value was 2.77% (inactive).

Consider `CC(=O)N[C@@H](CCC(=O)O)C(=O)O`, for which the “activity change, negative = cytotoxicity” value was 7.6% [at 42.5 µM] (inactive).
